The supplement of paper PMC10849652
Targets with a hit are over-represented here; the source holds about 7,900 in all. About 0.6% of all pairs of compound and target were hits.

What was measured:
Experiment in all cases: log2 fold change, soluble protein after heating vs DMSO (PISA); higher = thermal stabilisation; K562 cells, 10 uM, 30 min; active = over 0.2 and 3.5 SD of the protein, either way, in both replicates (recomputed)
saracatinib = compound: CN1CCN(CCOc2cc(OC3CCOCC3)c3c(Nc4c(Cl)ccc5c4OCO5)ncnc3c2)CC1 [saracatinib]
How it was run: (§1)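 K562 cells (2×10^6 cells/mL) were treated with 10 μM compound for 30 min, and aliquots were heated for 3 min over 48°C-58°C. Pooled aliquots were extracted in PBS with 0.5% NP-40 at 4°C, and the supernatant after 21,000xg for 90 min was measured by TMTpro 16plex LC-MS/MS with channel sums equalised. Reported thermal stability, relative to control samples and from duplicates, is a log2 fold change.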

sotrastaurin = compound: CN1CCN(c2nc(C3=C(c4c[nH]c5ccccc45)C(=O)NC3=O)c3ccccc3n2)CC1 [sotrastaurin]
How it was run: as §1

alvocidib = compound: CN1CC[C@H](c2c(O)cc(O)c3c(=O)cc(-c4ccccc4Cl)oc23)[C@H](O)C1 [alvocidib]
How it was run: as §1

Tubastatin A = compound: CN1CCc2c(c3ccccc3n2Cc2ccc(C(=O)NO)cc2)C1 [Tubastatin A]
How it was run: as §1

[1] = compound: CNC(=O)C1=CC=CC=C1NC2=NC(=NC=C2Cl)NC3=C(C=C(C=C3)N4CCOCC4)OC
How it was run: as §1

defactinib = compound: CNC(=O)c1ccc(Nc2ncc(C(F)(F)F)c(NCc3nccnc3N(C)S(C)(=O)=O)n2)cc1 [defactinib]
How it was run: as §1

rucaparib = compound: CNCc1ccc(-c2[nH]c3cc(F)cc4c3c2CCNC4=O)cc1 [rucaparib]
How it was run: as §1

[2] = compound: CNc1nc(-c2ccc3c(N)n[nH]c3c2)cc(N2C[C@@H](C(=O)NC3CCCCC3)CC[C@H]2C)n1
How it was run: as §1

encorafenib = compound: COC(=O)N[C@@H](C)CNc1nccc(-c2cn(C(C)C)nc2-c2cc(Cl)cc(NS(C)(=O)=O)c2F)n1 [encorafenib]
How it was run: as §1

[3] = compound: COC(=O)[C@H](CCSC)NC(=O)C1=C(C=C(C=C1)NC[C@H](CS)N)C2=CC=CC=C2
How it was run: as §1

Measured: log2 fold change

SLC19A1 (UniProt P41440)
Sequence of UniProt P41440 (P41440 whole entry, looked up): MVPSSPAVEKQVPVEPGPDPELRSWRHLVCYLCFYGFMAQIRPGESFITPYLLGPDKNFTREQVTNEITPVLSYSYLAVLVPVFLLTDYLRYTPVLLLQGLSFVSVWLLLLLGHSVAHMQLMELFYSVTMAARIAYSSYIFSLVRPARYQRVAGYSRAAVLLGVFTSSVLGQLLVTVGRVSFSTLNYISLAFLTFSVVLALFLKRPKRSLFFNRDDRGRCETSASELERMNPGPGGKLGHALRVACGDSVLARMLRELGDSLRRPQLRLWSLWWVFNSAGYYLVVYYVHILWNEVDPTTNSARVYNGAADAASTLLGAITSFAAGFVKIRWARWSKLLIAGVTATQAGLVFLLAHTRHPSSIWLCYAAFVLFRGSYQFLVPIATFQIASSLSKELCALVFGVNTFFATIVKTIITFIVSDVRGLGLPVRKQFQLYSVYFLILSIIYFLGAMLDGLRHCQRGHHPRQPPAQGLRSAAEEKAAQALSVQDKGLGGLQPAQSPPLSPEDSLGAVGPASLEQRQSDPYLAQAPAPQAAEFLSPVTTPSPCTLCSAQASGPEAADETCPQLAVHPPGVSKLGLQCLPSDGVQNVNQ
inactive: saracatinib 0.012 | sotrastaurin -0.173 | alvocidib 0.06 | Tubastatin A -0.021 | [1] -0.035 | defactinib -0.061 | rucaparib -0.179 | [2] -0.048 | encorafenib 0.041 | [3] -0.003

RARS2 (UniProt Q5T160)
Sequence of UniProt Q5T160 (Q5T160 whole entry, looked up): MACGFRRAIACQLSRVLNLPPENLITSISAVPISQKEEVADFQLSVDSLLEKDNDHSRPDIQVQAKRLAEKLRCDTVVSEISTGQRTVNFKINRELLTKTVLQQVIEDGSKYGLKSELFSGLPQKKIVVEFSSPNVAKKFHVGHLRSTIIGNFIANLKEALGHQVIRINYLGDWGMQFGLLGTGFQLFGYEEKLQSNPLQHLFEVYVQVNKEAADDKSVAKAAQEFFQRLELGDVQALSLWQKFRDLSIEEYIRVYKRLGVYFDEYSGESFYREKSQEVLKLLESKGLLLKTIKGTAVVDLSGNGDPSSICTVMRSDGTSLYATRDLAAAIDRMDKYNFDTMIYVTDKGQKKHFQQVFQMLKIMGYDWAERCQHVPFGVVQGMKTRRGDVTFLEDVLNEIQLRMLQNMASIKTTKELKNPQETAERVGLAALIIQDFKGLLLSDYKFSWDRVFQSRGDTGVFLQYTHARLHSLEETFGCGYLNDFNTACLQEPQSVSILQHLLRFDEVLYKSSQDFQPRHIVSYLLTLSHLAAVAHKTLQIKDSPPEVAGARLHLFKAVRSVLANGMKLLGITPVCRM
inactive: saracatinib 0.005 | sotrastaurin -0.101 | alvocidib -0.086 | Tubastatin A -0.056 | [1] -0.035 | defactinib -0.064 | rucaparib 0.003 | [2] -0.042 | encorafenib 0.026 | [3] -0.003

RBM25 (UniProt P49756)
inactive: saracatinib -0.025 | sotrastaurin -0.109 | alvocidib -0.133 | Tubastatin A 0.058 | [1] -0.164 | rucaparib 0.03 | [2] -0.091 | encorafenib -0.094 | [3] 0.014
active: defactinib -0.24

SHCBP1 (UniProt Q8NEM2)
Sequence of UniProt Q8NEM2 (Q8NEM2 whole entry, looked up): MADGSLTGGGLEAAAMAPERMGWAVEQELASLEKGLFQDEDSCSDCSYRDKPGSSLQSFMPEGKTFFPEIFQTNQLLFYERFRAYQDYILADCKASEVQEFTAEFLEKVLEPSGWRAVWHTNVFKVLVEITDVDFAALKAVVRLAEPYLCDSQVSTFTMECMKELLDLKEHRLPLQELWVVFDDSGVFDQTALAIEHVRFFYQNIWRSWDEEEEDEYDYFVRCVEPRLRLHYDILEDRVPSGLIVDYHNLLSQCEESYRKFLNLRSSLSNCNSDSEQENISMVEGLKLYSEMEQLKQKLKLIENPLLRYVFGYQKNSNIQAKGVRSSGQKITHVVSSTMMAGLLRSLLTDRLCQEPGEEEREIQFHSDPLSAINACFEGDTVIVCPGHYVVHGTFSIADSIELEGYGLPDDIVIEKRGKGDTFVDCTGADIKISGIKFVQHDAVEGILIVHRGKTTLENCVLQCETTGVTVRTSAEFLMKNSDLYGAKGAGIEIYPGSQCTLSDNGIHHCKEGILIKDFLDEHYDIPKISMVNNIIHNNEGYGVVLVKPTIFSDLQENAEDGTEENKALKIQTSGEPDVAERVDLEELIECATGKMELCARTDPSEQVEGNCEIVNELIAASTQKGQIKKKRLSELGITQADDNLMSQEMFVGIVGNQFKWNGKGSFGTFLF
inactive: saracatinib -0.044 | sotrastaurin 0.017 | alvocidib -0.07 | Tubastatin A 0.174 | [1] -0.061 | defactinib -0.194 | rucaparib -0.104 | [2] -0.081 | encorafenib 0.149 | [3] -0.018

SAMD4B (UniProt Q5PRF9)
Sequence of UniProt Q5PRF9 (Q5PRF9 whole entry, looked up): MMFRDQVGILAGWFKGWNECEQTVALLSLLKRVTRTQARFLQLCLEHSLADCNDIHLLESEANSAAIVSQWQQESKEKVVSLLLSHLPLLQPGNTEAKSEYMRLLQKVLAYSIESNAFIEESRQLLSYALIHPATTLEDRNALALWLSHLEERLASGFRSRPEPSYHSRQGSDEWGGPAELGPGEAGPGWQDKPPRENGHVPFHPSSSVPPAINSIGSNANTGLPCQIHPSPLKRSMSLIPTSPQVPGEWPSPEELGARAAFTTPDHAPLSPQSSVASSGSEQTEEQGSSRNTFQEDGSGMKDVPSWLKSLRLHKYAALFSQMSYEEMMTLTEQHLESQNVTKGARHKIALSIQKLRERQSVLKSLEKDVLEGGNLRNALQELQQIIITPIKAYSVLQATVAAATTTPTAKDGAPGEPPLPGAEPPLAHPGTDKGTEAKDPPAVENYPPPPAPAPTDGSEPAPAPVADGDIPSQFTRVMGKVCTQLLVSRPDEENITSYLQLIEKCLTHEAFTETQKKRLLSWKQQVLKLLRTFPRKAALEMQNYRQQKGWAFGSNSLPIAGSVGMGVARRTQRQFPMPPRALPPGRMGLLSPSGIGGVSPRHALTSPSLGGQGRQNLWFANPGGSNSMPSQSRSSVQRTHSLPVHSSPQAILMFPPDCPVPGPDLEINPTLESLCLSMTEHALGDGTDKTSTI
inactive: saracatinib -0.349 | sotrastaurin -0.036 | alvocidib -0.059 | Tubastatin A 0.167 | [1] -0.132 | [2] 0.096

RAF1 isoform 2 (UniProt P04049)
Sequence of UniProt P04049 (P04049 whole entry, looked up): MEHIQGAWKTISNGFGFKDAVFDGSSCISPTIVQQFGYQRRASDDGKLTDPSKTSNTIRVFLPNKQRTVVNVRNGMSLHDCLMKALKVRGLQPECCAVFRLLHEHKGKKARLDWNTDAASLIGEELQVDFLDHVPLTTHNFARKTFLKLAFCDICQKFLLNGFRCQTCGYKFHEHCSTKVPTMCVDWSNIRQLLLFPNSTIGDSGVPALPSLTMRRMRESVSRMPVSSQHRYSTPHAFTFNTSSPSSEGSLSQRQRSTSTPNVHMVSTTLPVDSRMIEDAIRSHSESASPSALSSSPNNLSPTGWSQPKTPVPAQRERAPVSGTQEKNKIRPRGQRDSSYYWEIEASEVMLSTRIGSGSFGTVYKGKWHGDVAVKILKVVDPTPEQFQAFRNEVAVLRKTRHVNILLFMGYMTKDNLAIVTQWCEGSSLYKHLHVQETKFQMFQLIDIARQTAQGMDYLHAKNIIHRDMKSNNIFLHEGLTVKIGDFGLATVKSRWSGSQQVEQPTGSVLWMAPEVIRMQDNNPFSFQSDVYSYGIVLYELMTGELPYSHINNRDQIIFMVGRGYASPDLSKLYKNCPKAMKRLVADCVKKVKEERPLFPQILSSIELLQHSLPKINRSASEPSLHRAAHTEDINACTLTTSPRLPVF
active: encorafenib 0.737
inactive: saracatinib -0.029 | sotrastaurin -0.167 | alvocidib -0.105 | Tubastatin A -0.036 | [1] 0.078 | defactinib -0.075 | rucaparib 0.125 | [2] 0.176 | [3] -0.069

RABGAP1L isoform 5 (UniProt Q5R372)
inactive: saracatinib -0.027 | sotrastaurin 0.017 | alvocidib -0.053 | Tubastatin A -0.056 | [1] -0.014 | [2] -0.071

RARS (UniProt P54136)
inactive: saracatinib -0.103 | sotrastaurin -0.192 | alvocidib 0.151 | Tubastatin A 0.008 | [1] -0.073 | defactinib 0.187 | rucaparib 0.367 | [2] 0.138 | encorafenib 0.217 | [3] -0.024

SCCPDH (UniProt Q8NBX0)
Sequence of UniProt Q8NBX0 (Q8NBX0 whole entry, looked up): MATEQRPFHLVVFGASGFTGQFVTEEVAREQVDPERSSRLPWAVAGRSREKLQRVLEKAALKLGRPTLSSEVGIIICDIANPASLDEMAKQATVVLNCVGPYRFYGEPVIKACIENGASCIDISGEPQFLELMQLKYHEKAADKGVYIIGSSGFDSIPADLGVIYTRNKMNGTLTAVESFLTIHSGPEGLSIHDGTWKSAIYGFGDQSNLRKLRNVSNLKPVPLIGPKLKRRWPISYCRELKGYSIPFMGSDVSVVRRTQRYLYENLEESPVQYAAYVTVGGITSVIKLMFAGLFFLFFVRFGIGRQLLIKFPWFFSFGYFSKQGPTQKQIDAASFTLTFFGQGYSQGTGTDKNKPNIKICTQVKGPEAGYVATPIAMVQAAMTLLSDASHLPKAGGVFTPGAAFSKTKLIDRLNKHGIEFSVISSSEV
inactive: saracatinib -0.063 | sotrastaurin 0.1 | alvocidib -0.057 | Tubastatin A -0.078 | [1] 0.206 | defactinib 0.121 | rucaparib -0.081 | [2] 0.183 | encorafenib -0.041 | [3] 0.002

RSPRY1 (UniProt Q96DX4)
inactive: saracatinib -0.073 | sotrastaurin -0.01 | alvocidib 0.001 | Tubastatin A 0.009 | [1] -0.037 | defactinib 0.013 | rucaparib 0.118 | [2] 0.126 | encorafenib 0.04 | [3] 0.009

RRAS2 isoform 4 (UniProt P62070)
Sequence of UniProt P62070 (P62070 whole entry, looked up): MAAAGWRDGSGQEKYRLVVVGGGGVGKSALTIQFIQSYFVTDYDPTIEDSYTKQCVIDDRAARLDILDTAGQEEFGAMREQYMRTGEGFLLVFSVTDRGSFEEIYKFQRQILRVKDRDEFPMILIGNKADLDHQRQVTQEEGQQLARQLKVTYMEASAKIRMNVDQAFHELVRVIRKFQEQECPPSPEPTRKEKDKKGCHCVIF
inactive: saracatinib 0.069 | sotrastaurin 0.075 | alvocidib 0.024 | Tubastatin A 0.014 | [1] -0.001 | defactinib -0.016 | rucaparib 0 | [2] 0.05 | encorafenib -0.011 | [3] 0.004

RPS16 (UniProt P62249)
inactive: saracatinib -0.085 | sotrastaurin 0.004 | alvocidib 0.193 | Tubastatin A 0.05 | [1] 0.108 | defactinib 0.185 | rucaparib 0.126 | [2] 0.056 | encorafenib 0.033 | [3] 0.004

SELENOH (UniProt Q8IZQ5)
Sequence of UniProt Q8IZQ5 (Q8IZQ5 whole entry, looked up): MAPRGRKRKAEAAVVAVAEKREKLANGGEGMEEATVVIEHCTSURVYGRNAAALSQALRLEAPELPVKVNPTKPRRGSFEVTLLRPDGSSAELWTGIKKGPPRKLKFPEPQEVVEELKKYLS
inactive: saracatinib 0.124 | sotrastaurin -0.171 | alvocidib 0.066 | Tubastatin A 0.032 | [1] -0.063 | defactinib -0.026 | rucaparib -0.011 | [2] 0.022 | encorafenib 0.011 | [3] -0.038

RAB3GAP2 (UniProt Q9H2M9)
inactive: saracatinib -0.111 | sotrastaurin -0.195 | alvocidib -0.013 | Tubastatin A 0.058 | [1] 0.017 | defactinib -0.064 | rucaparib 0.205 | [2] 0.039 | encorafenib 0.189 | [3] -0.089

RPS2 (UniProt P15880)
inactive: saracatinib -0.058 | sotrastaurin 0 | alvocidib 0.25 | Tubastatin A 0.059 | [1] 0.064 | defactinib 0.261 | rucaparib 0.153 | [2] 0.081 | encorafenib 0.07 | [3] 0.042
